# ATXN2 expr inh: inhibitors of ATXN2 expression; HEK-293 ATXN2-luciferase reporter, luminescence, 24 h; Potency, µM (highest dose often 57 µM), for inactives: at the highest dose activity change, negative = inhibition, most hits filed as inhibitors; actives 0.72% (n = 360,000); also: % is scaled to controls: 0 for no effect and ±100 for the full control effect; nearly all actives have a fitted effect of over 55% in size
#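 qHTS (up to 57 uM final) was run with 24 h compound exposure of reporter cells at 37 °C. Each well was multiplexed: SteadyGlo luminescence measured ATXN2-luciferase expression after a fluorogenic Gly-Phe-AFC viability readout (25 uM final).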
# TGFb SMAD3 inh: inhibitors of TGF-b signaling | AID 588855 | Potency, µM (highest dose often 46.1 µM), for inactives: top-dose activity, negative = inhibition, actives largely listed as inhibitors | actives 1.2% (n = 410,000) | HepG2 CAGA-GFP TGF-b/SMAD3 reporter, GFP fluorescence, 18 h; TGF-beta stimulated, 500 pg/mL final; also: % is scaled to controls: 0 for no effect and ±100 for the full control effect; nearly all actives have a fitted effect of over 65% in size
#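 Cell-based qHTS in HEPG2 carrying a CAGA-GFP Smad reporter; compounds added before 500 pg/mL final TGF-beta, 18 h incubation at 37 degrees C, GFP fluorescence quantified per cell by imaging cytometry.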
# HepG2 tox-1: kills HepG2 cells in TGF-b inhibitor counter-screen; HepG2 CAGA-GFP viability, ATP luminescence, 18 h; Potency, µM (titrated, usually from 46.1 µM), for the others: top-dose activity change, negative = cytotoxicity, actives largely listed as cytotoxic; actives 0.76% (n = 410,000); AID 588856
#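 CellTiter-Glo luminescence gave cytotoxicity after 18 hours at 37 degrees C. The cells were HepG2 CAGA-GFP in 1% FBS DMEM, stimulated with 500 pg/mL TGF-beta after compound addition. %Activity was normalised to no-cell wells (complete cell-killing) and DMSO (no toxicity), and curves were fitted and classified.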
# S2 tox: viability counter-screen for ATXN expression inhibitors; Potency, µM (titrated, usually from 56.7 µM), hits mostly cytotoxic; AID 651635; S2 cells (HEK-293 line with an ATXN2-luciferase reporter) viability, CellTiter-Fluor protease fluorescence, 24 h; actives 0.49% (n = 400,000); also: nearly all actives have a fitted effect of over 40% in size
# TGFb CAGA inh: confirmation of TGF-b signaling inhibitors in HepG2 reporter cells; shares compounds with TGFb SMAD3 inh; actives 63% (n = 1,600); AID 720534; Potency, µM (series often up to 46.1 µM), for the others: at the top dose activity, negative = inhibition, most hits filed as inhibitors; HepG2 CAGA-GFP TGF-b reporter, GFP fluorescence, 18 h; cells stimulated with TGF-beta, 500 pg/mL; also: % is scaled to controls: 0 for no effect and ±100 for the full control effect; nearly all actives have a fitted effect of over 65% in size
# HepG2 tox-2: HepG2 cytotoxicity, TGF-b inhibitor counterscreen | shares compounds with TGFb SMAD3 inh | HepG2 CAGA-GFP viability, ATP luminescence, 18 h; cells stimulated with TGF-beta, 500 pg/mL | Potency, µM (series often up to 46.1 µM), inactives show at the top dose activity, negative = cytotoxicity, most hits filed as inhibitors | actives 27% (n = 1,600); also: % is scaled to controls: 0 for no effect and ±100 for the full control effect; nearly all actives have a fitted effect of over 70% in size
# TGFb CCL64 inh: orthogonal confirmation of TGF-b inhibitors in CCL64 cells | shares compounds with TGFb SMAD3 inh | Potency, µM (series often up to 46.1 µM), for the others: at the highest dose activity, negative = inhibition, actives largely listed as inhibitors | actives 41% (n = 1,600) | CCL64 CAGA-GFP reporter, TGF-b stimulated, GFP fluorescence, 18 h | AID 720536; also: nearly all actives have a fitted effect of over 65% in size
# COP TGFb inh: validation of TGF-b inhibitors in HepG2 COP promoter reporter; Potency, µM (series often up to 46.1 µM), without a hit: top-dose activity, negative = inhibition, hits mostly inhibitors; HepG2 COP-GFP TGF-b reporter, GFP fluorescence, 18 h; cells stimulated by added recombinant TGF-beta; actives 3% (n = 1,600); shares compounds with TGFb SMAD3 inh; also: nearly all actives have a fitted effect of over 70% in size
# Starred values were filed as active, the others as inactive; i = inactive; ? = inconclusive; · = no result shown; [ ] = remark or other dose. Rows were chosen to be rich in hits. Some 2.3% of all compounds tested hit in one or more screens of this group. Calls follow the shape of the dose curve; as a rule, active = well fitted curve in the direction sought with a large enough effect; inconclusive = small, poorly fitted or top-dose-only effect, or another doubt; inactive = no such curve, though single readings can be large; an effect the other way counts as inactive or inconclusive. Potency is read from the fitted curve at half-maximal effect.
SMILES,ATXN2 expr inh,TGFb SMAD3 inh,HepG2 tox-1,S2 tox,TGFb CAGA inh,HepG2 tox-2,TGFb CCL64 inh,COP TGFb inh
COC(=O)COc1ccc(S(=O)(=O)Nc2ccc(C(N)=O)cc2)cc1Cl,-9%,-26%,-2%,i,·,·,·,·
NC(=S)N=Nc1c(O)n(CCCl)c2ccc(Br)cc12,?,?,-18%,?,-12%,?,?,2%
NC[C@H]1O[C@H](O[C@H]2[C@H](O)[C@@H](O[C@H]3O[C@H](CO)[C@@H](O)[C@H](N)[C@H]3O)[C@H](N)C[C@@H]2N)[C@H](N)[C@@H](O)[C@@H]1O,9%[25.6 µM],·,·,i,·,·,·,·
O=C(Nc1ccc(F)cc1F)Nc1sccc1-c1nc2ccccc2s1,·,11µM*,1%,i,?,-17%,?,-5%
N#Cc1sc2nccc(Nc3ccccc3)c2c1N,-6%,4.5µM*,-19%,?,8.2µM*,10%,10%,-3%
COc1ccc(CCNC(=O)CNS(=O)(=O)c2ccc(Cl)cc2)cc1,-3%,?,-7%,i,-5%,4%,2%,-16%
O=C(CN1C(=O)CC(c2ccc(F)cc2)=Nc2ccccc21)NCc1ccccc1Cl,3%,?,-61%,i,·,·,·,·
COc1cc([C@H]2Oc3cc([C@H]4Oc5cc(O)cc(O)c5C(=O)[C@H]4O)ccc3O[C@H]2CO)ccc1O,-13%,·,·,·,·,·,·,·
OCC1OC(n2cnc3c(NCc4ccccc4O)ncnc32)C(O)C1O (stereo not drawn),?,1.8µM*,-71%,?,1.2µM*,4.1µM*,?,45%
CN(C)c1ccc(N2C(=O)CSC2=S)cc1,-1%,-6%,-33%,i,·,·,·,·
CC(=O)Oc1c(I)cc(I)cc1C(=O)Nc1ccc(Cl)cc1,?,5µM*,-36%,?,4.6µM*,8.2µM*,6.5µM*,45%
COc1cc(OC)c(OC)cc1CNc1cc(C)ccc1OC,-30%,?,-22%,i,6.5µM*,-14%,-17%,0%
C=CCNc1ncnc2c1[nH]c1ccc(C)cc12,0%,7.9µM*,-31%,i,?,-27%,?,-3%
CCCC(=O)NC(c1ccc(Cl)cc1)c1ccc2cccnc2c1O (stereo not drawn),7.1µM*,?,-20%,?,?,?,5.2µM*,28%
c1ccc(CNc2nc(NCCc3ccncc3)c3sccc3n2)cc1,0%,2.2µM*,-43%,?,1.5µM*,7.3µM*,4.6µM*,34%
O=C(CCc1ccc(O)cc1)c1c(O)cc(O)cc1O[C@@H]1O[C@H](CO)[C@H](O)[C@H](O)[C@H]1O,-3%,·,·,·,·,·,·,·
O=C1Nc2ccccc2N=C(c2ccc3c(c2)OCO3)C1N(C(=O)c1ccnc2ccccc12)c1ccccc1 (stereo not drawn),-36%,16µM*,-13%,?,23µM*,-24%,?,49%
O=C(c1cccc2ccccc12)N1CCN(S(=O)(=O)c2ccccc2)CC1,·,1%,2%,·,·,·,·,·
CCS(=O)(=O)c1ncc(N(Cc2ccccc2)Cc2ccco2)c(C(=O)Nc2cccc(Cl)c2C)n1,5%,-24%,-2%,i,·,·,·,·
O=C(Nc1ccc(F)cc1)c1nc(S(=O)(=O)Cc2ccccc2)ncc1Cl,?,5µM*,7.1µM*,·,3.3µM*,15µM*,2.6µM*,?
CCCN(CCC)S(=O)(=O)c1ccc(N2CCCC2=O)c([N+](=O)[O-])c1,5%,-4%,1%,?,·,·,·,·
O=C(Nc1ccc(Cl)cc1)c1cc2c(cc1O)[nH]c1ccccc12,?,6.3µM*,-45%,?,7.3µM*,5.2µM*,3.3µM*,70%
O=S(=O)(/C(=C\c1ccc(C(F)(F)F)cc1)c1nc2ccccc2[nH]1)c1ccccc1,5µM*,4.5µM*,18µM*,7.1µM*,2.9µM*,2.6µM*,3.3µM*,?
Cc1cc(NC(=S)NC(=O)C2CC2)ccc1Br,71%,4µM*,-2%,i,0.82µM*,0.46µM*,?,25%
COc1cc(=O)n2c(c1C(=O)NCc1ccco1)CCN(Cc1cccc(C)n1)CC2,·,·,·,i,·,·,·,·
SMILES,ATXN2 expr inh,TGFb SMAD3 inh,HepG2 tox-1,S2 tox,TGFb CAGA inh,HepG2 tox-2,TGFb CCL64 inh,COP TGFb inh
CN1CCN(CC(O)Cn2c3ccccc3c3ccccc32)CC1 (stereo not drawn),·,7%,-1%,i,·,·,·,·
O=C(Nc1cccnc1)c1ccc([N+](=O)[O-])s1,?,10µM*,11µM*,i,15µM*,23µM*,?,?
O=C1C(F)=CC(COC(c2ccccc2)(c2ccccc2)c2ccccc2)OC1n1cc(F)c(=O)[nH]c1=O (stereo not drawn),3.4µM*,5µM*,-60%,3µM*,2.9µM*,8.2µM*,2.3µM*,?
COC(=O)N/N=C/c1ccc(-c2ccc(C)c(Cl)c2)o1,10%,0%,9%,i,·,·,·,·
CN(C)c1ccc(C=Nc2cnc3ccccc3c2)cc1,·,6%,-6%,·,·,·,·,·
COC(=O)c1ccc(C)c(NS(=O)(=O)c2ccc(OC)cc2)c1,0%,?,-3%,?,?,-1%,?,-7%
C[C@H](CO)N1C[C@H](C)[C@@H](CN(C)C(=O)Nc2ccc(C(F)(F)F)cc2)Oc2c(NC(=O)Nc3ccccc3)cccc2C1=O,?,?,-44%,·,·,·,·,·
O=C(NCc1ccco1)/C(=C/c1ccc(C(F)(F)F)cc1)c1nc2ccccc2[nH]1,28%,-3%,-25%,i,·,·,·,·
O=C(c1cc(-c2ccccc2)n[nH]1)N1CCc2c([nH]c3ccccc23)C1c1ccccn1 (stereo not drawn),?,20µM*,-26%,?,15µM*,?,?,20%
CCN1CCN(S(=O)(=O)c2ccc(Cl)c(C(=O)N(C)CCOc3ccc(Cl)cc3)c2)CC1,-29%,14µM*,-9%,i,13µM*,?,?,12%
CN(C(=O)c1cnn(-c2nccc(-c3ccccc3C(F)(F)F)n2)c1C1CC1)C1CCOC1 (stereo not drawn),·,·,·,i,·,·,·,·
COc1ccccc1-c1cc(C(F)(F)F)nc(S(=O)(=O)CCCC(=O)N2CCCCC2C)n1 (stereo not drawn),?,10µM*,-101%,·,9.2µM*,18µM*,4.6µM*,?
